The nature of test [1]: AP1 Signaling Pathway (AID 357; active = well fitted curve in either direction with a large enough effect, not every such curve was filed as active; also: % is scaled to controls: 0 for no effect and ±100 for the full control effect). Conditions: ME-180 (cervical carcinoma) AP-1-bla reporter, EGF-induced, beta-lactamase ratio, 5 h; at 7.69 µM (top of the series) unless noted. An outline of the steps: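 Cells are seeded overnight, exposed to compound titrations and an EC50 level of EGF for 5 hours at 37 °C, then loaded with CCF4 dye for 2.5 hours. Beta-lactamase activity under the AP-1 element is read as a blue/green ratio.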

Test [2] concerns the target Cytochrome P450 1A2 (Homo sapiens) (UniProt P05177). In words: p450-cyp1a2 (AID 410; calls by dose curve;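 also: -100% = full effect of reference inhibitor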). An outline of the steps:
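20nM CYP1A2 with 100uM Luciferin-ME (at Km) in 100mM KPO4; compound preincubated 10 min, NADPH regeneration added, 60 min at room temperature. Luciferin quantified by luminescence after detection reagent; normalized to 57 uM furafylline.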

The nature of test [3]: NFAT Signaling Pathway (AID 444; active = well fitted curve in either direction with a large enough effect, not every such curve was filed as active;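 also: carbachol stimulus at about its EC50 of 1 µM final; % is scaled to controls: 0 for no effect and ±100 for the full control effect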). Conditions: Jurkat NFAT-bla M1, carbachol, beta-lactamase ratio, 5 h; at 7.69 µM (top of the series) unless noted. An outline of the steps:
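Read-out: CCF4 FRET ratio (460 nm/530 nm) after 1 h RT dye loading, used for %activity and AC50 from titration series. Cells: Jurkat NFAT-β-lactamase/M1 line, treated with compound plus 1 uM carbachol for 5 h, 37 °C.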

The target of test [4] is Glucocorticoid receptor (Homo sapiens) (UniProt P04150). The test can be described thus: GR-GFP Redistribution (AID 450;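 active = compounds whose dose series gives a full or clear partial fitted curve of increased nuclear translocation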; also: potency is read from the fitted curve at half-maximal effect). The following applies: U2OS GR-GFP nuclear translocation, laser cytometry, 2 h.
Glucocorticoid receptor (Homo sapiens), sequence (P04150 whole entry, looked up): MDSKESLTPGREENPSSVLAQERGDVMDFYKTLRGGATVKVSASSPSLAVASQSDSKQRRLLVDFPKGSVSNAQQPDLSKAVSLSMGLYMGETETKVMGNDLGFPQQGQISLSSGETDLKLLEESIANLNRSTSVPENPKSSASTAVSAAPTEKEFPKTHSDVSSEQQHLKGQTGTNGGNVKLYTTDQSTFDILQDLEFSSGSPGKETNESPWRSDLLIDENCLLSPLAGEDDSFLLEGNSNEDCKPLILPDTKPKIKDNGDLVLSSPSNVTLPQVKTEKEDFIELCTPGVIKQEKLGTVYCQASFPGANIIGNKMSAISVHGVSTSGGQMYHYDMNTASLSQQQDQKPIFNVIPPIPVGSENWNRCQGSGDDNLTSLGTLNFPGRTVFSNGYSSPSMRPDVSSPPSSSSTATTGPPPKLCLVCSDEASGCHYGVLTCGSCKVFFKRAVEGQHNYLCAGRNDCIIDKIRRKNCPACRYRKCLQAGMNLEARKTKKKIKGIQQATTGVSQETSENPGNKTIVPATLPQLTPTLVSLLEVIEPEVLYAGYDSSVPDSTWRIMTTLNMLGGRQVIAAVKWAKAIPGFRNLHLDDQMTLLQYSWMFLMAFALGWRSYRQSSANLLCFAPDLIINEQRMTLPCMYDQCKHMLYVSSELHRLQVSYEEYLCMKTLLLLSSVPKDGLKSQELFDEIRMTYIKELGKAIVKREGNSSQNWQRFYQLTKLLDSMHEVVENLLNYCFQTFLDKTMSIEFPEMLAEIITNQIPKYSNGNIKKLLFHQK
For test [5] the target is unchanged. In words: GR-EFC Redistribution (AID 451; calls by dose curve; also: potency is read from the fitted curve at half-maximal effect). Conditions: CHO-K1 GR-EFC translocation, beta-gal luminescence, 2 h. An outline of the steps:
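Translocation of GR-ED fusion to nuclear EA restores b-gal, read by luminescence after 1 h room-temperature detection. Engineered CHO-K1 biosensor cells, 1,000/well, exposed 2 h at 37 C to titrations up to 46 uM final.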

Test [6] deals with 3',5'-cyclic-AMP phosphodiesterase 4B (Homo sapiens) (UniProt Q07343). In words: qHTS Assay for Inhibitors of PDE-IV (AID 607; active = well fitted activation curve with a large enough effect in the main read-out, with a control signal flat, not every such curve was filed as active; also: % of control where 0% means no effect). An outline of the steps:
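The readout is membrane depolarisation from a cAMP-sensing CNG channel, detected with a potential dye at ex 535/em 590. Cells were HEK293-derived (endogenous PDE-IV) at 1000 cells/well, titrated up to 22.9 uM final.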
For orientation: In qHTS, concentration-response curves come from the screen itself.

Test [7] has as its target Guanine nucleotide-binding protein G(i) subunit alpha-1 (Homo sapiens) (UniProt P63096). The test can be described thus: qHTS Assay for Inhibitors of RGS12 GoLoco Motif Activity (Green Fluorophore) (AID 879).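 Also: 0% = labeled peptide with Gαi1 and full inhibition = labeled peptide alone without protein; negative values mean loss of peptide binding seen as reduced polarization.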 An outline of the steps: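 Fluorescence polarization assay: 50 nM Gαi1 with 10 nM FITC-labeled RGS12 GoLoco peptide in 10 mM Tris pH 7.5, 150 mM NaCl, 0.1 mM GDP, 0.05% NP40, 10 min at room temperature with compound.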

Test [8] addresses Cytochrome P450 3A4 (Homo sapiens) (UniProt P08684). In words: qHTS Assay for Activators of Cytochrome P450 3A4 (AID 885). Also: nearly all actives have a fitted effect of over 65% in size. An outline of the steps: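 Steps: enzyme/substrate mix dispensed; compound added, 10 min RT; NADPH regeneration solution added, 60 min RT; luciferin detection buffer stops reaction; 20 min later luminescence measured.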
Test [9] can be described thus: qHTS Assay for Identification of Small Molecule Antagonists for NFkB Signaling Pathway (AID 895; active = well fitted inhibition curve with a large enough effect in the signal ratio, with a control signal flat, not every such curve was filed as active; the % refers to the signal ratio; also: potency is read from the fitted curve at half-maximal effect). Conditions: NFkB beta-lactamase reporter cells, FRET ratio 460/530; stimulated with 10 pM TNF alpha. An outline of the steps:
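Beta-lactamase reporter read-out (460 and 530 nm emission ratio, 405 nm excitation, 2 hrs substrate loading RT) after 5 hr stimulation with 10 pM TNF alpha in compound-treated NFkB-bla ME-180 cells in low-serum medium.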

The target in test [10] is Muscarinic acetylcholine receptor M1 (Rattus norvegicus) (UniProt P08482). In words: qHTS Assay for Antagonists of Acetylcholine Muscarinic M1 Receptor: Kinetic Measurement of Intracellular Calcium Response (AID 943). Also: nearly all actives have a fitted effect of over 75% in size. An outline of the steps: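 CHO cells expressing rat M1 receptor, Fluo-4 loaded, preincubated 10 min with compound, then stimulated with EC80 carbachol (100 nM final). Kinetic calcium fluorescence over 4 min; response taken as peak over basal signal.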

The target in test [11] is Pyruvate kinase (Leishmania mexicana) (UniProt Q27686). The test can be described thus: qHTS Validation Assay for Inhibitors of Leishmania Mexicana Pyruvate Kinase (AID 945).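 Also: 0% = DMSO only neutral control wells.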 An outline of the steps:
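Eight-point qHTS titrations; enzyme 0.2 nM LmPYK (E451W mutant); substrates 0.5 mM PEP, 0.1 mM ADP; 7 mM MgCl2; 1 h room temperature; PKLight luminescence normalized to neutral control.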

Test [12] deals with Pyruvate kinase PKM (Homo sapiens) (UniProt P14618). The test can be described thus: qHTS Assay for Activators of Human Muscle Pyruvate Kinase (AID 954; active = well fitted curve in the direction sought with a large enough effect, not every such curve was filed as active;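 also: 0% = uninhibited enzyme and -100% = no enzyme or full thiadiazolimine inhibition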). An outline of the steps:
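Reaction: 0.1 nM purified PKM2 with 0.5 mM phosphoenolpyruvate and 0.1 mM ADP, room temperature, 1 h. Readout: luciferase-based ATP luminescence after stop reagent. Activators judged against a 0.3 nM enzyme column.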

In test [13] the target is Alpha-galactosidase A (Homo sapiens) (UniProt P06280). In words: Counterscreen for Glucocerebrosidase Inhibitors: qHTS Assay for Human alpha-Galactosidase at pH 4.5 (AID 992). Also: 0% is about no effect. An outline of the steps:
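Concentration-response curves (0.7 nM to 77 uM final) were modeled with the Hill equation to give AC50. Reactions: 2 nM enzyme, 80 uM fluorogenic alpha-galactoside, pH 4.5 citric acid buffer, 20 min, room temperature.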
Background: The purpose of a counterscreen is to sort out artefacts and off-target activity.

In test [14] the target is alpha-glucosidase (Oryza sativa, rice) (UniProt Q653V4). In words: Counterscreen for Glucocerebrosidase Inhibitors: qHTS Assay for Rice alpha-Glucosidase at pH 5.0 (AID 997).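 Also: 0% = full activity with enzyme and -100% = basal without enzyme.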 An outline of the steps: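 Rice alpha-glucosidase (4 nM final) with 400 uM 4-methylumbelliferyl-alpha-D-glucopyranoside in citrate buffer pH 5.0, 20 min at room temperature, stopped at pH 10; fluorescence 365/440 nm, compounds 0.7 nM–77 uM, AC50 from Hill fits.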

Test [15] has as its target Catechol O-methyltransferase (Homo sapiens) (UniProt P21964). In words: Confirmatory Screen for Target Class Profiling of Small Molecule Inhibitors of Methyltransferases (AID 1745852; calls by dose curve; also: potency is read from the fitted curve at half-maximal effect). Conditions: MTase-Glo luminescence, SAH detection, recombinant enzyme; measured here: COMT max response; stronger effect = lower value.
In test [16] the target is Guanidinoacetate N-methyltransferase (Homo sapiens) (UniProt Q14353). The description is as above. Conditions: activity change, negative = inhibition: at 57.3 µM (top of the series) unless noted.
The target of test [17] is Nicotinamide N-methyltransferase (Homo sapiens) (UniProt P40261). Described as above. Conditions: MTase-Glo luminescence, SAH detection, recombinant enzyme; measured here: NNMT max response; stronger effect = lower value.
Test [18] addresses Phenylethanolamine N-methyltransferase (Homo sapiens) (UniProt P11086). The description is as above. Conditions: MTase-Glo luminescence, SAH detection, recombinant enzyme; measured here: PNMT max response; stronger effect = lower value.
The nature of test [19]: NCATS anti-infectives library activity on HEK293 viability as a counter-qHTS vs the C. elegans viability qHTS (AID 1745854).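 Also: HEK293 cells exposed to compounds for 24 hr before the viability read; % is scaled to controls: 0 for no effect and ±100 for the full control effect.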 An outline of the steps: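 HEK293 cells (1,500/well) exposed 24 hr at 37C to 1:5 titrations, up to 41.7 uM final; counter-screen to a C. elegans viability qHTS. Viability by CellTiter-Glo luminescence after 10 min at room temperature; digitonin as control.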

Each structure is given as a SMILES string. Results filed as inconclusive are left out. Active and inactive are the calls of the source. Unless noted, calls follow the shape of the dose curve; as a rule, active = well fitted curve in the direction sought with a large enough effect; inconclusive = small, poorly fitted or top-dose-only effect, or another doubt; inactive = no such curve, though single readings can be large; an effect the other way counts as inactive or inconclusive. A value given as a limit tells only on which side of the number the result lay.

Pyruvate kinase PKM (Homo sapiens), sequence (P14618 whole entry, looked up): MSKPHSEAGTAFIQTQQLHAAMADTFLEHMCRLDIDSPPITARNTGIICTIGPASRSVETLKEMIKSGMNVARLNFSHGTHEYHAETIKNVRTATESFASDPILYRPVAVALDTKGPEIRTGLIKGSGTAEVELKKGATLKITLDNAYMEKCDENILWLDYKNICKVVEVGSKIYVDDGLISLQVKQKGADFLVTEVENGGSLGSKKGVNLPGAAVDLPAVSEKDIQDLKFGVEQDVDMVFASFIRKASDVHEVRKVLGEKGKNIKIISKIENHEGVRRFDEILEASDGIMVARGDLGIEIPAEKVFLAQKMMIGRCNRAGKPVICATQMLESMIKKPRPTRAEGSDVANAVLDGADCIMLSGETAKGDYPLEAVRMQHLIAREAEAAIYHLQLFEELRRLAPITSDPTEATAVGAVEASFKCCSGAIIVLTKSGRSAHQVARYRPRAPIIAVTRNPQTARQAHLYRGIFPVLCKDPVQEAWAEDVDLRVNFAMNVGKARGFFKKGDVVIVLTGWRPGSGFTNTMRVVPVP
Alpha-galactosidase A (Homo sapiens), sequence (P06280 whole entry, looked up): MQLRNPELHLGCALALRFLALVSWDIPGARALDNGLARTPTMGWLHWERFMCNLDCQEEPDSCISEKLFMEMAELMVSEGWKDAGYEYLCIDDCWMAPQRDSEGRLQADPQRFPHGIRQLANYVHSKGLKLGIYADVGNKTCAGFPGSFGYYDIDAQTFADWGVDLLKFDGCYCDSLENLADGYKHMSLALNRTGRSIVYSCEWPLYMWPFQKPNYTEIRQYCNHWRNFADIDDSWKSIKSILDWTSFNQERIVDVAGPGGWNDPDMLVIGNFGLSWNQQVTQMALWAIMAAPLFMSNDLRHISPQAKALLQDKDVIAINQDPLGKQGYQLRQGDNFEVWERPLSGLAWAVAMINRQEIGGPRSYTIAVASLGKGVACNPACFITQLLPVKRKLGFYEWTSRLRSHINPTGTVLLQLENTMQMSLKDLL
Catechol O-methyltransferase (Homo sapiens), sequence (P21964 whole entry, looked up): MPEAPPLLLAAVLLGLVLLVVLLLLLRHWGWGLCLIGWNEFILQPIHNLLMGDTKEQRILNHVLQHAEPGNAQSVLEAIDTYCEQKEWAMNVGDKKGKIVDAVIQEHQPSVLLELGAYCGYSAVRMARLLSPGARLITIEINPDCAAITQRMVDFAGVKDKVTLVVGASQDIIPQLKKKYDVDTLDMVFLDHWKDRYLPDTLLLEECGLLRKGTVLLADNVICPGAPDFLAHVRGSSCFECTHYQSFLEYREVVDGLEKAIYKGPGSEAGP
Cytochrome P450 1A2 (Homo sapiens), sequence (P05177 whole entry, looked up): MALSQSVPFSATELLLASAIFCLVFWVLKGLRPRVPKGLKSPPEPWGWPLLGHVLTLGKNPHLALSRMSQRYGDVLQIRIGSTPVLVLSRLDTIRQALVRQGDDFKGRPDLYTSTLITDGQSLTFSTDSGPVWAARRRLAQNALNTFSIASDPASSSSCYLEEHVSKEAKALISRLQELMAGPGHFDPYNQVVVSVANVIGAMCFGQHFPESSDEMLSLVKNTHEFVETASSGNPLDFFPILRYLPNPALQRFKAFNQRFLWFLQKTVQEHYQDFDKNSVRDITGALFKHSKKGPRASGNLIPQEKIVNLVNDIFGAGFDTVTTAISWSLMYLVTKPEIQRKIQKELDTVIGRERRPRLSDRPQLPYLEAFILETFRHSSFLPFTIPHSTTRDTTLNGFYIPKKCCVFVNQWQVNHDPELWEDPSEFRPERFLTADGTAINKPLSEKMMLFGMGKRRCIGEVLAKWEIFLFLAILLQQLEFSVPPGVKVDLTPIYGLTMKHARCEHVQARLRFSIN
Pyruvate kinase (Leishmania mexicana), sequence (Q27686 2-499 E452W): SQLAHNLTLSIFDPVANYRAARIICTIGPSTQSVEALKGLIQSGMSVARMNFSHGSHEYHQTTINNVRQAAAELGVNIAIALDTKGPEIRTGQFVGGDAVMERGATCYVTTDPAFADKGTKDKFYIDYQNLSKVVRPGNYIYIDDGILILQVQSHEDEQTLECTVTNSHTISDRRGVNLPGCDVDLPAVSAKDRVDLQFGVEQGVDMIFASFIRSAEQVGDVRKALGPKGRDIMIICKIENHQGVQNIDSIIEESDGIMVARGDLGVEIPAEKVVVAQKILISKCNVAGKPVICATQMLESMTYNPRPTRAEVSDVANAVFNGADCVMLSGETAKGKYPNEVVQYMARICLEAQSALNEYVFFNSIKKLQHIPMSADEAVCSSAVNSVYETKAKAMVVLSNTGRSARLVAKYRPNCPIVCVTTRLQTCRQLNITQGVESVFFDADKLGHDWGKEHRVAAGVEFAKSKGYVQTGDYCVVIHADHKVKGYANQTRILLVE
3',5'-cyclic-AMP phosphodiesterase 4B (Homo sapiens), sequence (Q07343 whole entry, looked up): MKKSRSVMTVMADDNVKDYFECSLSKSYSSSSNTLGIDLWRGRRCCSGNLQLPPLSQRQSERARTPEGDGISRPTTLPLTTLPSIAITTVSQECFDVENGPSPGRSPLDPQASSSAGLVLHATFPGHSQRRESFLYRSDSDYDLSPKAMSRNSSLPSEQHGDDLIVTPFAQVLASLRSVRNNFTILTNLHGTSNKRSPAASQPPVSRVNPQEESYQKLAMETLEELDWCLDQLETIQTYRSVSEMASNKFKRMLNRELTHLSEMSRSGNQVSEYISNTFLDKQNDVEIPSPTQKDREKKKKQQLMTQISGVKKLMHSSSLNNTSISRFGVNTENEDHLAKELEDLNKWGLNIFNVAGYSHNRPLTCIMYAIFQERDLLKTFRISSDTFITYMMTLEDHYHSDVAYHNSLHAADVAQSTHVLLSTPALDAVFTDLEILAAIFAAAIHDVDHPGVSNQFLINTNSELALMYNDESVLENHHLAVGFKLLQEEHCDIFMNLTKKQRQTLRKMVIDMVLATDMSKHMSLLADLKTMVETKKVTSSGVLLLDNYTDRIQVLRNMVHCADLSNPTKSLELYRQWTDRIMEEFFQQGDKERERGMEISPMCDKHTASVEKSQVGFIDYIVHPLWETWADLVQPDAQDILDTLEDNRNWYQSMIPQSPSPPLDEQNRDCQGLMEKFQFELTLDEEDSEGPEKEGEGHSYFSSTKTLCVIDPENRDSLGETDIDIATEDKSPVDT
Phenylethanolamine N-methyltransferase (Homo sapiens), sequence (P11086 whole entry, looked up): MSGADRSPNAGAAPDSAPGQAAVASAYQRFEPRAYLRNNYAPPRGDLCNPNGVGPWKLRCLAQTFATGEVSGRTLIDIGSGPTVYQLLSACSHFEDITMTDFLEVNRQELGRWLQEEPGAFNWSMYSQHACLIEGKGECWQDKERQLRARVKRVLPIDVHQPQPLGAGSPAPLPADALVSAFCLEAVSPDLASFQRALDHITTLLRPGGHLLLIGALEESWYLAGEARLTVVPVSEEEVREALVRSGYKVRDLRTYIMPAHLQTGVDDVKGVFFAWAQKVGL
Guanine nucleotide-binding protein G(i) subunit alpha-1 (Homo sapiens), sequence (P63096 whole entry, looked up): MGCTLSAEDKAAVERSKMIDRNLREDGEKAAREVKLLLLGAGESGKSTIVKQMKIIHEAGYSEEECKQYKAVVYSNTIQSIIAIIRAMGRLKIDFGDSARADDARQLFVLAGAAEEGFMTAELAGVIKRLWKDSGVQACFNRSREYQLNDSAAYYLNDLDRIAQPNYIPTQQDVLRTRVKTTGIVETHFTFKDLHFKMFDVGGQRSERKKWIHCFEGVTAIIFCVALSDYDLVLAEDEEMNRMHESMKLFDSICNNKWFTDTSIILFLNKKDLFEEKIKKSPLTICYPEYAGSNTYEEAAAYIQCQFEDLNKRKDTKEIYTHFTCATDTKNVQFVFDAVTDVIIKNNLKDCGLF
Cytochrome P450 3A4 (Homo sapiens), sequence (P08684 whole entry, looked up): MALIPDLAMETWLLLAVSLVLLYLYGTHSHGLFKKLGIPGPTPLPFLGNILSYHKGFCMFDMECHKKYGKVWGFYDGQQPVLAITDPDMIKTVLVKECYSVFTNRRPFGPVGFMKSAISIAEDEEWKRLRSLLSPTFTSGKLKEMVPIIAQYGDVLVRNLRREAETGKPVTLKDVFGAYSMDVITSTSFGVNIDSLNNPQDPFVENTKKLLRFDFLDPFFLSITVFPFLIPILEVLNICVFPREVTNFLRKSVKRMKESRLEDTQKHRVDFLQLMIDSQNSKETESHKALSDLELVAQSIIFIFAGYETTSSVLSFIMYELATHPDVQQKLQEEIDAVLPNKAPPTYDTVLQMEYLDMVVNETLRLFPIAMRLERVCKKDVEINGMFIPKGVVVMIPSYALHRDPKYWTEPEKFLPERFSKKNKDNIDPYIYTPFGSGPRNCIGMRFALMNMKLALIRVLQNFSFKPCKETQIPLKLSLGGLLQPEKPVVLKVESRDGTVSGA

As to `O=c1cc(O)cc(/C=C\c2ccc(O)c(O)c2)o1`, the results for the activity change, negative = inhibition in test [1] and in test [3] were -18.8% [at 38 µM] (inactive) and -13.6% [at 38 µM] (inactive), respectively. For the same compound, the Potency entry in test [2], in [6], in test [7] and in test [10] was “inactive” each time. Further, the Potency in test [4] is > 46 µM (inactive); in test [5] it was > 46 µM (inactive); in test [9] it was 1.26 µM (active); in test [16] it was 24.3 µM (active). Besides, the outcome in test [8], in test [11], in test [12], in test [13] and in test [14] was “inactive” throughout. In addition, the activity in [15] is 135%; in test [17], -15.8%; in test [18] it was -1.5%.

With `CC(C)=CCC/C(C)=C/CC/C(C)=C/C=C/C(C)=C/C(=O)O`, the Potency result in [19] is “inactive”.

Consider `CCCCCCCCCCCCCCCCOCCCOP(=O)(O)CO[C@H](CO)Cn1ccc(N)nc1=O`, for which the activity change, negative = cytotoxicity in test [19] is -5.25% [at 8.35 µM] (inactive).

Regarding `O=C(Cc1ccccc1)Nc1nnc(NC2CCN(c3nnc(NC(=O)Cc4ccccc4)s3)CC2)s1`, the Potency entry in test [19] was “inactive”.

For the compound `O=C(O)/C(S)=C/c1c[nH]c2ccc(F)cc12`, the Potency result in test [19] is “inactive”.

In the case of `Cc1ccc(-c2ccc3c(c2)C=C(C(=O)Nc2ccc(C[N+](C)(C)C4CCOCC4)cc2)CCC3)cc1`, the Potency result in test [19] was “inactive”.

For `Nc1cc(F)ccc1NC(=O)/C=C/c1cnn(C/C=C/c2ccccc2)c1`, in test [19], the Potency result is “inactive”.

As to `COc1ccc(-c2oc3cc(O)cc(O)c3c(=O)c2O)cc1`, the Potency entry in test [19] was “inactive”.

`S=C(S)O[C@H]1C[C@H]2C[C@@H]1[C@@H]1CCC[C@H]21`: in test [19], the Potency result is “inactive”.

On to `Cc1ccc(C2Nc3ccccc3C(=O)N2c2ccccc2)s1` (stereo unspecified), for which, in test [19], the Potency result is “inactive”.

In the case of `CS(=O)(=O)c1cc(-c2ccccc2)cc(S(=O)(=O)c2ccc(CN)s2)c1`, in test [19], the Potency result was “inactive”.

As for `COc1ccc2cc1Oc1ccc(cc1)C[C@H]1c3cc(c(OC)cc3CCN1C)Oc1c(O)c(OC)cc3c1[C@H](C2)N(C)CC3`, the Potency result in test [19] is “inactive”.

With `C/C(=N\NC(=O)C(NC(=O)c1ccccc1)c1n[nH]c(=O)c2ccccc12)c1cccc(Br)c1` (stereo unspecified), the Potency entry in test [19] is “inactive”.

Take `COc1ccc(-c2sc(NC(=O)C(C)(C)C)nc2C)cc1S(=O)(=O)Nc1ccc(O)cc1`: the Potency result in test [19] is “inactive”.

The values are drawn from PubChem BioAssay (NCATS).
